Hits are enriched below; roughly 3.8% of the tested compounds scored in any of these assays.
ATXN2 expr inh – Primary qHTS for Inhibitors of ATXN expression; Potency, µM (doses to about 57 µM), for inactives: top-dose activity change, negative = inhibition, hits mostly inhibitors; actives 0.72% (n = 360,000); HEK-293 ATXN2-luciferase reporter, luminescence, 24 h; further: on the % scale 0 is the no-effect control and ±100 the full control effect; nearly all actives have a fitted effect of over 55% in size
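ATXN2-luciferase reporter cells (luciferase flanked by upstream and downstream ATXN2 gene portions) were treated 24 h at 37 °C with compounds at up to 57 uM. SteadyGlo luminescence gave expression; GF-AFC fluorescence gave viability.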
HepG2 tox – qHTS for Inhibitors of TGF-b: Cytotox Counterscreen; HepG2 CAGA-GFP viability, ATP luminescence, 18 h; Potency, µM (series often up to 46.1 µM), inactives show at the highest dose activity change, negative = cytotoxicity, most hits filed as cytotoxic; actives 0.76% (n = 410,000)
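HepG2 CAGA-GFP cells (1000/well, DMEM with 1% FBS) received compound, then TGF-beta at 500 pg/mL final, and were incubated 18 hours at 37 degrees C. Viability was read by CellTiter-Glo luminescence. Media-only wells were set as complete cell-killing and DMSO as no toxicity.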
ATXN viability – Viability Counterscreen for Primary qHTS for Inhibitors of ATXN expression. S2 cells (HEK-293 line with an ATXN2-luciferase reporter) viability, CellTiter-Fluor protease fluorescence, 24 h. Potency, µM (highest dose often 56.7 µM), most hits filed as cytotoxic. actives 0.49% (n = 400,000); further: nearly all actives have a fitted effect of over 40% in size
TGFb inhibitor – qHTS for Inhibitors of TGF-b | Potency, µM (doses to about 46.1 µM), for inactives: top-dose activity, negative = inhibition, actives largely listed as inhibitors | HepG2 CAGA-GFP TGF-b/SMAD3 reporter, GFP fluorescence, 18 h; TGF-beta stimulated, 500 pg/mL final | actives 1.2% (n = 410,000) | AID 588855, 2011; further: on the % scale 0 is the no-effect control and ±100 the full control effect; nearly all actives have a fitted effect of over 65% in size
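HEPG2 CAGA-GFP reporter cells (1000/well, DMEM with 1% FBS) received compounds, then recombinant TGF-beta at 500 pg/mL final for 18 hours at 37 degrees C. Per-cell GFP summed per well was normalised to unstimulated and stimulated DMSO controls before curve fitting.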
Nrf2 block – Nrf2 qHTS screen for inhibitors | A549 ARE-Fluc reporter, luciferase luminescence, 18-24 h | Potency, µM (series often up to 46 µM), for inactives: at the top dose activity change, negative = inhibition, actives largely listed as inhibitors | actives 2.1% (n = 360,000) | AID 504444, 2011; further: on the % scale 0 is the no-effect control and ±100 the full control effect; nearly all actives have a fitted effect of over 60% in size
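Quantitative HTS in A549 cells stably bearing an antioxidant response element-firefly luciferase construct. Inhibition of Nrf2-driven transcription was scored by luminescence after 18-24 h of compound exposure at 37 °C.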
A549 tox – Nrf2 qHTS screen for inhibitors: counterscreen for cytotoxicity. A549 ARE-Fluc cells, CellTiter-Fluor viability, 18-24 h. Potency, µM (highest dose often 46 µM), without a hit: at the highest dose activity change, negative = cytotoxicity, hits mostly inhibitors. actives 0.16% (n = 390,000). AID 504648, 2011; further: on the % scale 0 is the no-effect control and ±100 the full control effect
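Cytotoxicity counterscreen: CellTiter-Fluor fluorescence was measured in A549 ARE_Fluc cells after 18-24 h of compound exposure in a concentration series. The subsequent BugLite luminescent read reports ARE-luciferase activity.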
An asterisk follows results filed as active; i = inactive; ? = inconclusive; · = no result given; [ ] = remark or other dose. The call rests on the fitted dose curve; in most records, active means well fitted curve in the direction sought with a large enough effect; inconclusive means small, poorly fitted or top-dose-only effect, or another doubt; inactive means no such curve, though single readings can be large; an effect the other way counts as inactive or inconclusive. Potency means the concentration at half of the fitted maximal effect.

SMILES	ATXN2 expr inh	HepG2 tox	ATXN viability	TGFb inhibitor	Nrf2 block	A549 tox
COc1ccc(Nc2nc3ccccc3nc2NS(=O)(=O)c2cccs2)cc1	-15.7%	-37.1%	i	-9.1%	16.4µM*	-19.5%
Cc1ccc(NS(=O)(=O)c2ccc(C(=O)N3CCCCCC3)cc2)cc1	-13.4%	5.6%	i	?	?	3.0%
O=C1NC(=S)S/C1=C\C=C\c1ccc([N+](=O)[O-])o1	?	-105.4%	8.91µM*	2.24µM*	?	?
Cc1ccccc1CN1C(=O)C(O)(CC(=O)c2ccccc2)c2cc(Cl)ccc21 (stereo unspecified)	·	20µM*	·	?	·	-3.2%
CCCN(C(=O)CCl)C1=CCCCC1	8.44µM*	-17.9%	·	-1.2%	2.0%	-1.9%
CCCOc1ccc(C(=O)NNC(=S)NC(=O)c2cccs2)cc1	?	1.4%	?	5.7%	7.31µM*	-19.4%
CC(C)(C)n1ncc2c(=O)n(Cc3ccc(C#N)cc3)cnc21	·	-28.8%	·	-14.0%	·	·
O=c1[nH]c(=O)n(-c2ccccc2)c2c1C(C(F)(F)F)(C(F)(F)F)N=C(CCC1CCCCC1)N2	2.4%	-19.3%	i	-5.3%	18.4µM*	?
Cc1cccc(NC(=O)c2ccc3c(O)c(S(=O)(=O)c4ccccc4)c(=O)[nH]c3c2)c1C	-3.0%	-12.8%	i	?	-5.3%	4.1%
Cc1ccc(S(=O)(=O)N(C(=O)c2ccncc2)c2ccc(OC(=O)c3ccncc3)c3ccccc23)cc1	18.9µM*	-22.2%	?	0.0%	-5.7%	-15.9%
O=C(NCc1ccco1)C(Cc1ccccc1)N1C(=O)c2ccccc2C1=O (stereo unspecified)	13.2%	-0.9%	i	13.4%	?	-1.0%
COc1ccc(Nc2nc(-c3cccs3)nc3ccccc23)c(OC)c1	1.4%	-7.9%	i	4.5%	-13.1%	-2.8%
Fc1ccc(COc2cccc(CNCc3ccncc3)c2)cc1	?	-29.6%	i	-19.8%	14.6µM*	-1.0%
COc1ccc(-c2nc(N)ncc2-c2ccc(OC)c(OC)c2)c(O)c1	-13.3%	-22.2%	i	-0.3%	?	-4.0%
CCc1cc2c(=O)c(-c3cnn(-c4ccccc4)c3)coc2c(CN2CCOCC2)c1O	?	0.2%	i	?	-17.2%	0.7%
CC1(C(=O)NS(=O)(=O)c2cccc(OC(F)F)c2)CCN1C(=O)Cc1ccsc1 (stereo unspecified)	7.4%	-0.2%	i	-0.3%	·	·
C/C(=N\NC(=O)c1cc(C)nc2ccccc12)c1ccccn1	?	-36.9%	?	3.98µM*	?	?
CC(C)NC(=S)N/N=C/c1c[nH]c2ccccc12	29.0%	-38.4%	i	-6.1%	20.1%	-3.1%
CCCCCCN1CCN(C2CN(Cc3ccc([N+](=O)[O-])cc3)S(=O)(=O)C2)CC1 (stereo unspecified)	-2.9%	-32.5%	i	?	·	·
CN1C(=O)Cc2cc(S(=O)(=O)CCC(=O)Nc3ccc(OC(F)(F)F)cc3)ccc21	7.4%	0.0%	i	?	-9.6%	-8.0%
CCO/C(=C/c1sc2ccc(OC)cc2[n+]1CCCS(=O)(=O)[O-])CC	·	-0.7%	·	-4.8%	2.2%	-11.3%
O=C(c1ccco1)N1CCC(c2nc3c(nnn3Cc3ccccc3Cl)c(=O)[nH]2)CC1	5.8%	3.9%	i	-0.1%	-8.2%	-14.0%
COc1ccc([N+](=O)[O-])cc1NC(=O)c1cn(-c2ccc(C)c(C)c2)c(=O)c2ccccc12	-11.0%	-4.9%	i	-4.4%	7.2%	-2.3%
Cc1nn2c(N3CCN(C)CC3)c3c(nc2c1-c1ccccc1)CCCC3	?	-17.7%	20µM*	-10.2%	-19.5%	9.3%
COc1ccc(CCNC(=O)CCCCn2c(=O)c3ccccc3n(Cc3cc(C)ccc3C)c2=O)cc1OC	-0.1%	-5.6%	i	14.6%	-8.7%	-1.2%
SMILES	ATXN2 expr inh	HepG2 tox	ATXN viability	TGFb inhibitor	Nrf2 block	A549 tox
CC(C)N(C(=O)CSc1ccc(S(=O)(=O)N2CCCCC2)cn1)c1ccccc1	-10.7%	-21.1%	i	?	9.2µM*	-0.5%
NC(=O)/C=C\C(=O)Nc1cccc(C(F)(F)F)c1	-33.1%	-33.8%	i	?	1.84µM*	-21.3%
Cc1cc(N/N=C/c2cccc([N+](=O)[O-])c2)nc(-n2nc(C)cc2C)n1	-26.8%	-16.4%	i	1.3%	-24.2%	-10.5%
N#CCC(=O)N1CCN(Cc2ccc3c(c2)OCO3)CC1	·	1.58µM*	i	-15.0%	17.4%	0.0%
CC[C@]12c3[nH]c4ccc(Cl)cc4c3CCN1C(=O)[C@@H](CC(=O)NCCCn1ccnc1)C[C@@H]2C(=O)N1CCN(C(=O)c2ccco2)CC1	4.2%	6.3%	i	-11.8%	14.8%	-2.6%
CCOc1ccc(-c2nc(CSCC(=O)N3CCN(c4ccc(F)cc4)CC3)c(C)o2)cc1	-1.4%	7.3%	i	-5.3%	·	-2.4%
CN(C)S(=O)(=O)N1CCC(n2cnc3cccnc32)CC1	3.8%	11.1%	i	9.3%	?	27.1%

Compound activity from PubChem BioAssay.
